# Arbovirus anti – antivirals against arbovirus infection | arbovirus infection cell-based antiviral screen | inhibition, % at 10 µM | 200,000 compounds, 0.37% hits; in the data active = inhibition above about 30%
# Mcl1 Noxa PPI – Mcl-1/Noxa interaction inhibition; inhibition, % at 21.7 µM; AID 1022; TR-FRET Mcl-1/Noxa peptide binding, 2 h; 220,000 compounds, 1.5% hits; Q07820;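 active = compounds that cut the protein-peptide binding signal by more than 50% relative to plate controls in a single-dose test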;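 note: His-tagged Mcl-1 with rhodamine Noxa BH3 peptide and terbium anti-His antibody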
# Target sequence (Q07820 whole entry, looked up): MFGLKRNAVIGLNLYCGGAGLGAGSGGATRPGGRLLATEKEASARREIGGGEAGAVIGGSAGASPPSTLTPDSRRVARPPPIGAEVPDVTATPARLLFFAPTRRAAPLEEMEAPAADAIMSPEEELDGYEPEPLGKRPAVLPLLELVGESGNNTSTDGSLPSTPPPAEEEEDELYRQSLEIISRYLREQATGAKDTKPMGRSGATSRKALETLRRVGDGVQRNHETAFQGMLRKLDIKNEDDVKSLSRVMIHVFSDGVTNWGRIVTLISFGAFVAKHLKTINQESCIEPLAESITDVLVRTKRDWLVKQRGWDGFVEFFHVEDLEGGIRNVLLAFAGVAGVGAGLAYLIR
# Mcl-1 Bim block – disrupts Bim peptide binding to human Mcl-1; Bead-based flow cytometry, Bim peptide-Mcl-1 binding; inhibition, % at 10 µM; 190,000 compounds, 0.1% hits; AID 1009; in the data active = inhibition above about 40%
# 14-3-3 Bad PPI – disrupts binding of bovine 14-3-3 zeta to phospho-Bad peptide; AID 781; 220,000 compounds, 0.71% hits; inhibition, % at 21.7 µM; TR-FRET 14-3-3zeta/Dy647-pBad peptide displacement, 1 h;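 active = inhibition above about 70%, limit read from the data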
# Target sequence (P63103 whole entry, looked up): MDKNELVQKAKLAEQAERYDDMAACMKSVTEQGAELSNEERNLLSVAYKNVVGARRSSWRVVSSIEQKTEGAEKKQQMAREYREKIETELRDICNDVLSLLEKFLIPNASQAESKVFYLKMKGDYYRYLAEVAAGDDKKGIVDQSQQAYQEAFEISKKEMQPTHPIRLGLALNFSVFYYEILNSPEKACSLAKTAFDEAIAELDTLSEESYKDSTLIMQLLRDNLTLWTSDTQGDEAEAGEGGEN
# Mcl1-Bid inh – disrupts binding of human Mcl-1 to Bid peptide | Q07820 | TR-FRET Mcl-1/Bid-Dy647 peptide binding, 1536-well | inhibition, % at 21.7 µM | 220,000 compounds, 0.97% hits | AID 1021;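 active = compounds that cut the binding signal by more than half at the single screening dose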;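 note: His-tagged Mcl-1 with europium anti-His antibody binding Bid BH3 peptide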
# Hits are given with their value; - = inactive; . = not tested or not shown; [ ] = another dose, or the depositor's remark. Only some compounds are listed: those with a hit (about 3% of all), similar ones and a draw of the others.
SMILES,Arbovirus anti,Mcl1 Noxa PPI,Mcl-1 Bim block,14-3-3 Bad PPI,Mcl1-Bid inh
COc1ccc(N=C2NC(=O)/C(=C\c3ccco3)S2)cc1,-,-,-,-,-
COc1ccc(N2CCC(CNC(=O)Nc3ccc(Cl)cc3)C2)cc1 (centres undefined),-,76,-,-,-
O=[N+]([O-])c1ccc2[nH]c(O)c(N=NC(=S)Nc3cccnc3)c2c1,.,100,.,-,-
CCCCN(C(=O)/C=C/c1ccco1)c1c(N)n(CCC)c(=O)[nH]c1=O,-,-,-,-,-
Cc1ccc([N+](=O)[O-])cc1-c1ccc(/C=N/NC(=O)c2cc3c(ccc4ccccc43)o2)o1,-,-,-,85[fluorescence artefact?],-
O=C(/C=C/c1ccco1)c1ccc(O)cc1,-,-,-,-,-
CSc1cccc(NC(=O)CCCOc2ccc(Cl)cc2Cl)c1,-,-,-,-,-
COc1cccc(C(=O)Nc2ccc(NC(C)=O)cc2)c1,-,-,-,-,-
COc1cccc(C2C3=C(N=c4s/c(=C\c5ccc(OCC(=O)O)cc5)c(=O)n42)c2ccccc2CC3)c1 (centres undefined),.,71.0,.,-,-
O=C1CCCC2(O)C1C(c1cccc(Br)c1)NC(=O)N2Cc1ccccc1 (centres undefined),-,-,41.0,-,-
Cc1[nH]c2ccccc2c1/C=N/Nc1ccc([N+](=O)[O-])cc1S(=O)(=O)Nc1ccc(Cl)cc1,-,51,-,-,-
CCc1ccc(OCc2nnc(SCCN3CCOCC3)n2CC)cc1,-,-,-,-,58
COc1ccc2nc(N3C(=O)/C(=C/c4ccccc4)NC3=S)sc2c1,-,64,-,-,-
O=C(Nc1ccc(OC(F)(F)F)cc1)c1ccc2ccccc2n1,-,-,-,-,-
Cc1ccc(S(=O)(=O)Nc2ccc(N=Nc3ccc(O)cc3)cc2)cc1,-,52.6,-,-,-
O=C1c2ccccc2C(=O)N1CCCCN(C(=O)c1ccco1)c1ccc(Cl)cc1,-,-,-,-,-
CCn1nc(C)c([N+](=O)[O-])c1C(=O)NNC(=O)c1ccccc1Cl,.,-,.,-,-
CCNC(=O)NC(=O)C(C)OC(=O)C1CCN(S(=O)(=O)c2ccccc2C(=O)OC)CC1 (centres undefined),-,-,-,-,-
O=c1[nH]c(SCc2c(Cl)cccc2Cl)nc2ccccc12,-,-,-,-,-
COc1ccc(N=C2S/C(=C\c3ccc(N4CCOCC4)o3)C(=O)N2CCc2c[nH]c3ccccc23)cc1,-,-,-,-,-
Cc1ccc(-c2nnc(Cc3ccc(Cl)cc3)o2)cc1,-,-,40.0,-,-
CN1CCN(C(=S)c2ccc(Cl)cc2)CC1,-,-,-,-,-
Cc1cc(C)n2c(nc3ccccc32)c1C(=O)NCc1ccccc1,-,-,-,-,-
CC(C)n1c(Nn2cnnc2)nc2ccccc21,-,103,-,-,-
O=C(NC(=S)N(Cc1ccccc1)Cc1ccccc1)c1ccccc1F,-,-,-,-,-
SMILES,Arbovirus anti,Mcl1 Noxa PPI,Mcl-1 Bim block,14-3-3 Bad PPI,Mcl1-Bid inh
N#Cc1cccc(S(=O)(=O)NCC(=O)OCC(=O)c2ccc[nH]2)c1,-,-,-,-,-
CCOC(=O)CSc1ncc(-c2ccc([N+](=O)[O-])cc2)[nH]1,-,-,-,-,-
Cc1ccc(OCc2nnc(NC(=O)c3cccnc3)s2)cc1,.,-,.,-,-
O=C(c1cccnc1)N1CCN(Cc2ccc3c(c2)OCO3)CC1,-,-,-,76,61
CCc1nc(SCc2ccc(F)cc2)[nH]c(=O)c1C#N,40.4,-,-,-,-
O=C(Nc1cccc(S(=O)(=O)NC2=NCCCCC2)c1)c1cc(-c2ccncc2)nc2ccccc12,-,54,-,-,-
CC(=O)Nc1ccc(S(=O)(=O)Nc2nc3ccccc3nc2Nc2ccc(N)cc2)cc1,.,58,.,-,-
Cc1ccc(SCc2cc(=O)n3ccsc3n2)c(C)c1,-,-,-,-,-
C=CCn1c(=NC(=O)c2ccco2)sc2cc(C(=O)OCC)ccc21,-,-,-,-,50.9
Cc1ccc(-n2cccc2/C=C2/C(=N)N3C(=NC2=O)SN=C3S(C)(=O)=O)cc1,46.7,98.3,-,-,-
COC(=O)c1ccc(COC(=O)c2ccc(CS(=O)(=O)c3ccc(C)cc3)cc2)cc1,-,-,-,-,81
C[C@@H](C(=O)Nc1nc2ccc(F)cc2s1)N1C(=O)C2CC=CCC2C1=O (some centres undefined),-,-,-,-,95
CCOC(=O)c1cnc(SCc2nc(N)nc(Nc3ccc(C)cc3)n2)nc1N,44.4,-,-,-,-
O=C(O)c1cccc(S(=O)(=O)N2CCSCC2)c1,-,-,-,76.9,-
CCC(CC)NC(=O)CO/N=C/c1ccccc1OC(F)F,-,-,-,-,-
CCS(=O)(=O)Nc1cccc(C2=NN(S(=O)(=O)c3ccc(C)cc3)C(c3ccco3)C2)c1 (centres undefined),-,-,-,-,-
O=c1cc(CO)oc(C(Nc2ccccn2)c2ccsc2)c1O (centres undefined),-,-,-,-,-
FC(F)(F)c1cccc(Oc2ccc3c(C(F)(F)F)cc(C(F)(F)F)nc3n2)c1,51,-,-,-,-
C/C(N)=C(/C#N)C(=O)CSc1nnc(Nc2cccc(C)c2C)s1,-,-,-,-,-
CC(C)c1ccc(CNC(=O)C(=O)NCCCn2ccnc2)cc1,-,-,-,-,-
CC(=O)c1ccc(-c2cc([C@H]3[C@H]4C=CC[C@@H](C)[C@@H]4C(=O)N3Cc3ccccc3)ccc2F)cc1,.,-,.,-,-
O=c1[nH]c(=S)[nH]c(O)c1N=Nc1ccc(-c2ccccc2)cc1[N+](=O)[O-],-,91.9,-,-,-
O=C(/C=C\c1ccco1)Nc1nc(-c2ccccc2)cs1,-,-,-,-,-
Cc1cc(C(=O)CSc2nncs2)c(C)n1Cc1ccco1,-,-,-,-,-
CSCC[C@@H](Nc1nc(-c2ccccc2)nc2c1oc1ccccc12)C(=O)O,-,-,-,-,60
SMILES,Arbovirus anti,Mcl1 Noxa PPI,Mcl-1 Bim block,14-3-3 Bad PPI,Mcl1-Bid inh
CCOC(=O)N1CCC(NC(=O)c2ccc3c(c2)sc2nc(-c4cccc(OC)c4)cn23)CC1,-,-,-,75.0,-
CN(C)c1ccc(/C=N/n2c(-c3cccnc3)n[nH]c2=S)cc1,-,56,-,-,-
CCC(=O)c1ccc(N2CCN(C(=O)c3ccccc3)CC2)c(F)c1,-,-,-,-,-
Cn1c(=O)c2c(nc(OCc3ccc4c(c3)OCO4)n2Cc2ccccc2Cl)n(C)c1=O,-,-,-,-,50.8
CCOC(=O)c1ccc(NC(=O)c2ccc(C)c(S(=O)(=O)N3CCOCC3)c2)cc1,32.6,-,-,-,-
CCSC1=NSC2=NC(=O)/C(=C\c3coc4ccccc4c3=O)C(=N)N12,30.5,-,-,-,-
O=C(CC1C(=O)NCCN1CC1CCCCC1)NCCc1ccc(F)cc1 (centres undefined),-,-,-,-,-
CC(C)[C@H](NC(=O)c1ccco1)C(=O)OCc1cc(=O)n2c(n1)sc1ccccc12,-,59.6,-,-,-
CCN(Cc1cc(OC)c(OC)c(OC)c1)C(=S)Nc1cccc(SC)c1,.,-,.,-,-

# Bioassay records deposited in PubChem BioAssay by several laboratories.
